Source: ChEMBL document CHEMBL3988442, “University of Dundee, Small-Polar-MMV Screening Library” (2021)
For some assays here: Potency and affinity values are given separately.

What was measured:
Set-up in all cases: scale not given: direction of the effect not stated beside the values
[1] = target: Protein translocase subunit SecA (Escherichia coli (strain K12)) (UniProt P10408); test: Assay to Identify E. coli SecA ATPase Inhibitors; type: functional; settings: 30 µM
[2] = target: T1, Ubiquitin-activating enzyme e1, putative (Leishmania donovani (strain BPK282A1)) (UniProt E9BSI1); test: Leishmania donovani Ubiquitin Activating Enzyme (LdE1); type: functional; settings: 30 µM
T1 sequence (whole entry): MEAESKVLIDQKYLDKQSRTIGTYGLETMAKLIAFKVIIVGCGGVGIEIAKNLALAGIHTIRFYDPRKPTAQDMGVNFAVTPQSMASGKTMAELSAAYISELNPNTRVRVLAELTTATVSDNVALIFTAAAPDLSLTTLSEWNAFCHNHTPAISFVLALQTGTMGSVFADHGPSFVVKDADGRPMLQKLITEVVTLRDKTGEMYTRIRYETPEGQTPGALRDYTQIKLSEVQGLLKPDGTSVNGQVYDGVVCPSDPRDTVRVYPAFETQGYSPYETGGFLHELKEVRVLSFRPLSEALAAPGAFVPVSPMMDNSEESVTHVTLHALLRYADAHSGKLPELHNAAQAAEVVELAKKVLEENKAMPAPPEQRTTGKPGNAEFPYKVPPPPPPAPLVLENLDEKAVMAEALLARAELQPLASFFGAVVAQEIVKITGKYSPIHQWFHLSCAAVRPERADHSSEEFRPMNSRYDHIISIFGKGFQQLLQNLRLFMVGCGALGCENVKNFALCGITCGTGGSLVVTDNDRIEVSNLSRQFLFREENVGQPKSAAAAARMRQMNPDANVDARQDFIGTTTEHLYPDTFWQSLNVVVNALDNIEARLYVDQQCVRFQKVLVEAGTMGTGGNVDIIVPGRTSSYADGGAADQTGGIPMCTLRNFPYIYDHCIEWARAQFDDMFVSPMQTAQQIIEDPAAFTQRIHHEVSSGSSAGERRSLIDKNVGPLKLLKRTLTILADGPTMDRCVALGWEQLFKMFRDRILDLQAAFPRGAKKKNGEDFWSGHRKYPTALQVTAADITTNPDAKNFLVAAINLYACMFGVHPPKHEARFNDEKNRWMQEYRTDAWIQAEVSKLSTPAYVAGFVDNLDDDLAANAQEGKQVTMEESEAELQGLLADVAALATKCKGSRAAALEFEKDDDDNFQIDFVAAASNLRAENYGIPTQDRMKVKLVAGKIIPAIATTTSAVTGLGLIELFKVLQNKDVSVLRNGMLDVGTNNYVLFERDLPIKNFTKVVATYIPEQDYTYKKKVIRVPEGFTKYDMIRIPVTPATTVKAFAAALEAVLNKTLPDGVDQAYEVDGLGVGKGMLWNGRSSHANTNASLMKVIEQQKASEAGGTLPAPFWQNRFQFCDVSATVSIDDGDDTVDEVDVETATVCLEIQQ

[3] = target: AMP-activated protein kinase, AMPK (Homo sapiens) (UniProt P54646+O43741+P54619+Q9UGJ0+Q9Y478+Q13131+Q9UGI9); test: AMP-dependent Kinase enzyme assay. An in vitro enzyme assay that detects ADP turnover that is directly proportional to AMPK activity. This uses naive AMPK that is activated during the assay with MK-8722; type: functional; settings: 30 µM
[4] = target: Sialic acid-binding Ig-like lectin 9 (Homo sapiens) (UniProt Q9Y336); test: Hs-Siglec9 ALPHAscreen SOP 20170721; settings: 10 µM
[5] = system: Trypanosoma cruzi; test: Trypanosoma cruzi phosphomannomutase and mannose-1-phosphate guanylyltransferase assay; type: functional; settings: 10 µM
[6] = target: T2, Arginase-2, mitochondrial (Homo sapiens) (UniProt P78540); test: in vitro enzyme assay to detect the production of urea directly proportional to the activity of Arginase II; type: functional; settings: 33.3 µM; note: in the data most compounds retested in dose-response had high values
T2 sequence (whole entry): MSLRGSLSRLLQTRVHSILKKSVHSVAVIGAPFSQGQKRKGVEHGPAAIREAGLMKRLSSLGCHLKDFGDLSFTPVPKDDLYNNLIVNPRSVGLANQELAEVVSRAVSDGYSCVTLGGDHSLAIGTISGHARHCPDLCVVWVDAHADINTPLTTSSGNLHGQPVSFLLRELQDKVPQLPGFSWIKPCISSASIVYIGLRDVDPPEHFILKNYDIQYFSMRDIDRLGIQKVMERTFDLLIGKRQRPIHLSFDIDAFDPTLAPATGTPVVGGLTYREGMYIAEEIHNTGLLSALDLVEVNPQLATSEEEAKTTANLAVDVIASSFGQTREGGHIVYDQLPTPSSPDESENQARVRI

[7] = target: T3, Proteasome subunit beta (Trypanosoma cruzi) (UniProt O96673); test: Trypanosoma cruzi proteasome chymotrypsin-like activity (TcProtChymo) assay.; note: in the data most compounds retested in dose-response had high values; type: functional; settings: 9.37 µM
T3 sequence (whole entry): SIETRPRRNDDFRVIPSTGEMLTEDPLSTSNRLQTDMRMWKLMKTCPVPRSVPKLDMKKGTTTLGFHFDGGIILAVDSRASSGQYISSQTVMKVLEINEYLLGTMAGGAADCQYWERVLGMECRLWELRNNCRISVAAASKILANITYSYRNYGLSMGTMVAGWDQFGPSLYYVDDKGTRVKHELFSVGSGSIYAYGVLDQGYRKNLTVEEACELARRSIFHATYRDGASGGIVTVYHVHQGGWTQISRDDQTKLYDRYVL

[8] = organism: Homo sapiens; test: To identify inhibition of the IFN signalling (Jak-Stat) pathway via expression of an eGFP reporter gene under the control of an IFN-stimulated response element (ISRE) containing MxA promoter.; type: functional; settings: 30 µM
[9] = target: T4, Tyrosyl-tRNA synthetase, putative (Trypanosoma cruzi (strain CL Brener)) (UniProt Q4DSP6); test: Trypanosoma cruzi tyrosyl tRNA synthetase (TcYRS) _High Tyrosine SOP; type: functional; settings: 30 µM; note: in the data most compounds retested in dose-response had high values
T4 sequence (whole entry): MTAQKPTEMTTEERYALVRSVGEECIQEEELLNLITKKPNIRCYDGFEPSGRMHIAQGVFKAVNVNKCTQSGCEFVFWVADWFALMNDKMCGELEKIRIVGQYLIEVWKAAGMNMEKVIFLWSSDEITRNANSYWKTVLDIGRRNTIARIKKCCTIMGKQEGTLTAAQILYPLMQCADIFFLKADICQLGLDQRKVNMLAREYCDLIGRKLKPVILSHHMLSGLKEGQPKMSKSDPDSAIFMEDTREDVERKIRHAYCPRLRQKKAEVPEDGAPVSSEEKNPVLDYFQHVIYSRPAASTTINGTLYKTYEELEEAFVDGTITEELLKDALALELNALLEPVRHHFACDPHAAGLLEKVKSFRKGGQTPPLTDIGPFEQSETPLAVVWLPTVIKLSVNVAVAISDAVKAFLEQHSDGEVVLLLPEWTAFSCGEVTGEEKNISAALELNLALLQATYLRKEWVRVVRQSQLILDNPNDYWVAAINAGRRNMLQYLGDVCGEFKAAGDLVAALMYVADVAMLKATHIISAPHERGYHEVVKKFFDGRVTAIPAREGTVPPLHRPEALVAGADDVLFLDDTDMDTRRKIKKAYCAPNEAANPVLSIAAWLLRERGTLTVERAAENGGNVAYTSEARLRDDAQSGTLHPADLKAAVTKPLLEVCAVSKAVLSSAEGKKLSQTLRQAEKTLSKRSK

[10] = target: T4, Tyrosyl-tRNA synthetase, putative (Trypanosoma cruzi (strain CL Brener)); test: Trypanosoma cruzi tyrosyl tRNA synthetase (TcYRS) SOP; type: functional; settings: 30 µM
[11] = target: Chromo domain-containing protein 1 (Saccharomyces cerevisiae (strain ATCC 204508 / S288c) (Baker's yeast)) (UniProt P32657); test: ScCHD-1 Enzyme Inhibition Assay; type: functional; settings: 30 µM; note: in the data most compounds retested in dose-response had high values
Chain of Chromo domain-containing protein 1 (Saccharomyces cerevisiae (strain ATCC 204508 / S288c) (Baker's yeast)) (P32657 whole entry, the tested form may be a part): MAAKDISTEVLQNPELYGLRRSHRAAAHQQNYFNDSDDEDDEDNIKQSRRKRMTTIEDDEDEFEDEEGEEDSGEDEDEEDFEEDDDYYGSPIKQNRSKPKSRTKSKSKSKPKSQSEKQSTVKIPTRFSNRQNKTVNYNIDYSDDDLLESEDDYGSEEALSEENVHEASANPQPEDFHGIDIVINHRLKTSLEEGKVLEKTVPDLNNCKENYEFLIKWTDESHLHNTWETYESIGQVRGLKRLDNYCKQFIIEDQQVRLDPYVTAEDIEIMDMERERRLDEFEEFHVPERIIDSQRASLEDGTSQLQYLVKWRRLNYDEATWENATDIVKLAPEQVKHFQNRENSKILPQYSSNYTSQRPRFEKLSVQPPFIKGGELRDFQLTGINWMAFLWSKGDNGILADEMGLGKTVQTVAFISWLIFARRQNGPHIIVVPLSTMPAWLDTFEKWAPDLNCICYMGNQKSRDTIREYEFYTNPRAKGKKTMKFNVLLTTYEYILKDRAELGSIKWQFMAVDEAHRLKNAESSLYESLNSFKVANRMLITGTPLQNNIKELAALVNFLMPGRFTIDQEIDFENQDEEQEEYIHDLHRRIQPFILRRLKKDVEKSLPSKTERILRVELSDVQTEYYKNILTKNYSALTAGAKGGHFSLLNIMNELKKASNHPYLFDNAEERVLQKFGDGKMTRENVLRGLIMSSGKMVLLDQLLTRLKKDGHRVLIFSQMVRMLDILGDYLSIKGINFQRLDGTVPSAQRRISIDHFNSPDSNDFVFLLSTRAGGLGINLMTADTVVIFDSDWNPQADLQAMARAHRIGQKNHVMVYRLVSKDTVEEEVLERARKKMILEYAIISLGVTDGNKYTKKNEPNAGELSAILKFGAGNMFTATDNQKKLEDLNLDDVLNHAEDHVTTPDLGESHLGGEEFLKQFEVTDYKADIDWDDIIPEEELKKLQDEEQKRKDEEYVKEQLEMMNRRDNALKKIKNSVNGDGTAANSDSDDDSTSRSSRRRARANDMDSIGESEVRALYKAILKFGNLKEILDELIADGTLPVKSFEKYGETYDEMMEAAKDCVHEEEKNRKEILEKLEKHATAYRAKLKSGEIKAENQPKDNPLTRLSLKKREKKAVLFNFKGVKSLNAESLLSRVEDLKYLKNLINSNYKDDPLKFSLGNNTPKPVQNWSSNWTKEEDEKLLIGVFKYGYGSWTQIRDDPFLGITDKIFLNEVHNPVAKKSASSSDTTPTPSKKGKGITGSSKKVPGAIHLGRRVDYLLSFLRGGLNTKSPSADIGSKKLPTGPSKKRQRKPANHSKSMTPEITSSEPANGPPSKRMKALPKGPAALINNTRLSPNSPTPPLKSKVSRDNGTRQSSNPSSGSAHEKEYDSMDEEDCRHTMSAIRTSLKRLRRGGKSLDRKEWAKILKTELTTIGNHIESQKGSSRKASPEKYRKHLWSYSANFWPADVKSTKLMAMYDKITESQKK

Chain of Sialic acid-binding Ig-like lectin 9 (Homo sapiens) (Q9Y336 whole entry): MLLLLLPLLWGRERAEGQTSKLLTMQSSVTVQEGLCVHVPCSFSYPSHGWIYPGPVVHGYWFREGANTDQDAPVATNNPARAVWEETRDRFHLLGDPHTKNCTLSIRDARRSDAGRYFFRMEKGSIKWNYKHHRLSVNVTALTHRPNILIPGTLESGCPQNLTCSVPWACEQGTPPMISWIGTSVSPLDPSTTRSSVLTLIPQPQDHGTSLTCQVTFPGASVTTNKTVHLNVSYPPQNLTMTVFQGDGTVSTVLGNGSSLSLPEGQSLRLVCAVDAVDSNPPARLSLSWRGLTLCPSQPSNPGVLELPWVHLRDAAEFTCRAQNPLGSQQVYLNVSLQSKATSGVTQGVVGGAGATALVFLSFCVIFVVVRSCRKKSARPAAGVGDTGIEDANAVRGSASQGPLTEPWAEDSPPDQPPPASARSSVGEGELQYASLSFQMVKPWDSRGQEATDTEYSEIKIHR
Chain of Protein translocase subunit SecA (Escherichia coli (strain K12)) (P10408 whole entry): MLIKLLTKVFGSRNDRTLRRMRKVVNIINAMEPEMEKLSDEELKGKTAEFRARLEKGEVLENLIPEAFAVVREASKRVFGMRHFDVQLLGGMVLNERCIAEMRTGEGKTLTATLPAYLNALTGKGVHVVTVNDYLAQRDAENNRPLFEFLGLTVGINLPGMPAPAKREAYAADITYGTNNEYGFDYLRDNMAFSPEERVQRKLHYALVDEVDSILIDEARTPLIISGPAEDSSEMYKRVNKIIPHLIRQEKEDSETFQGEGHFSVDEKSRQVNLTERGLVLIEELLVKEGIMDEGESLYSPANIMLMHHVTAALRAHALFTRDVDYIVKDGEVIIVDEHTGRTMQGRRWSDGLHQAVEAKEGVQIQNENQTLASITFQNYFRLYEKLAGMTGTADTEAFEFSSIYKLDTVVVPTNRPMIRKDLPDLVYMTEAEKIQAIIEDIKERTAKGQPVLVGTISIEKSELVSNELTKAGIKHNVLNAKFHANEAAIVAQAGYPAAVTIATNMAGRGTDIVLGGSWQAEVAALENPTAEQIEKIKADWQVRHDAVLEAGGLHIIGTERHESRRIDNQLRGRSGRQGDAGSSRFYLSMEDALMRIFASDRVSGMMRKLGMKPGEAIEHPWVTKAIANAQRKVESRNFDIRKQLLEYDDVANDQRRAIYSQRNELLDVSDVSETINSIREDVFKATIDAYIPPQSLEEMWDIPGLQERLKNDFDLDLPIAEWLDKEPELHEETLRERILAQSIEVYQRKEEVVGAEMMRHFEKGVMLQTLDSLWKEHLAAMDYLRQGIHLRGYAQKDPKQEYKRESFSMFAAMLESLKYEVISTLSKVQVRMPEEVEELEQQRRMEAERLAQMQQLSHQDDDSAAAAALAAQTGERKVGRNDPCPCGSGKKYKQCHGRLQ

Structure (SMILES)	Percent Effect [1]	Percent Effect [2]	Percent Effect [3]	Percent Effect [4]	Percent Effect [5]	Percent Effect [6]	Percent Effect [7]	Percent Effect [8]	Percent Effect [9]	Percent Effect [10]	Percent Effect [11]
CN(Cc1ccco1)Cc1ccccc1CNC(=O)c1ccncc1	-4.48%	5.41%	13.1%	4.84%	0.386%	0%	12.8%	-3.63%	2.65%	4.88%	-2.3%
COCc1cc(NCc2cc(F)ccc2F)n2nccc2n1	-3.49%	-2.74%	-7.06%	1.05%	-5.68%	2.27%	5.15%	15.9%	2.15%	7.5%	-6.68%
COc1ccc(CN2CCCC2Cn2nc(C)nc2C)cc1F (centres undefined)	-3.83%	6.33%	4.88%	0.831%	-0.718%	2.8%	8.58%	3.7%	5.21%	7.59%	-16.6%
CCn1ccnc1CN1CCN(CCOc2ccccc2OC)CC1	-1.18%	0%	-0.305%	3.72%	6.39%	4.21%	8.19%	7.16%	0.49%	7.32%	-2.76%
